The values below come from PubChem BioAssay.

Several values for one entry are separate records, joined by “and”; a condition that tells them apart may be missing. Equal values may be shown once. Results filed as inconclusive are left out. Activity calls are given as the source filed them.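 How the source made its calls, unless noted: active means mean z-score across replicates of 1.96 or higher in either the MELAS or the Rieske mutant cell line; inactive means the rest.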

A short description of test [1]: P. berghei load reduction in hepatocytes – cell-based, HepG2, luciferase luminescence, HepG2 viability, primary screen (AID 624349; in the data active means parasite load remaining mostly below about 12%, no sharp cut-off; inactive means mostly above about 10%;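 further: 100% = mean of DMSO negative control wells on the same plate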). The following applies: P. berghei liver stage in HepG2, luciferase luminescence, concentration not given here; parasite load remaining: stronger effect = lower value; viability: measured here: HepG2 viability without parasites.
A short description of test [2]: Wnt pathway potentiators raising nuclear beta-catenin – imaging, WNT3A-conditioned medium, mouse C2C12, NPC library, primary screen (AID 1117326; in the data active means nuclear beta-catenin stimulation mostly above about 4.2%, no sharp cut-off; inactive means mostly below about 10%; further: reference of the scale not given here). The following applies: stronger effect = higher value.
A short description of test [3]: stimulators of insulin release from INS-1E, primary screen, cell-based, 5 mM glucose, NPC library (AID 1117329;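 active means compound raises insulin release from rat beta cells at 5 mM glucose, no numeric limit stated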; further: reference of the scale not given here). The following applies: rat INS-1E insulin secretion, at 10 µM, stronger effect = higher value.
Test [4] can be described thus: growth inhibition of GSK3B-pretreated HCT116 cells – cell-based, CellTiter-Glo, 0.2 to 20 µM (AID 1117336;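 active means compounds lowering colon cancer cell viability after pretreatment blocking the GSK3B kinase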). The note with it: HCT116 viability after GSK3B inhibitor, at 20 µM, stronger effect = higher value.
Test [5] in a line: inhibition of endothelial tube formation, primary screen, imaging, VEGF stimulated, CD31 staining, tube area, NPC library (AID 1117340;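 active means compound that reduces growth-factor-driven endothelial tube area in a mixed cell culture, no cutoff stated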). The following applies: VEGF-stimulated ADSC/ECFC co-culture, at 10 µM, stronger effect = higher value.
A short description of test [6]: GLP1 release stimulators, primary, NCI-H716, NPC library (AID 1117341;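 active means compound raises GLP1 secretion from the human gut endocrine cells, with no numeric limit stated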; further: reference of the scale not given here). The note with it: NCI-H716 cells, at 10 µM, stronger effect = higher value.
Test [7] in a line: HCT116 colon cancer cell growth inhibition, primary screen, CellTiter-Glo luminescence, NPC library (AID 1117342;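 active means compounds that lower survival of HCT116 colon cancer cells in the luminescence readout, no numeric limit stated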). The note with it: at 20 µM (top of the series).
Test [8] can be described thus: reduced SW480 viability measured with CellTiter-Glo, NPC library, primary (AID 1117343;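 active means compounds that lower viability of the colon cancer cells in the luminescence readout, with no numeric limit stated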). The note with it: CellTiter-Glo luminescence; at 20 µM (top of the series) unless noted.
A short description of test [9]: NPC library primary testing for decreased DLD-1 cell viability via CellTiter-Glo (AID 1117346;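 active means compounds that lower survival of DLD-1 colon cancer cells in the luminescence readout, no cutoff given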). The following applies: DLD-1 viability, CellTiter-Glo luminescence; at 20 µM (top of the series).
For test [10], the system named is Aerobactin synthetase IucA (Klebsiella pneumoniae). The experiment in a line: inhibition of K. pneumoniae IucA enzyme – biochemical, Tocris library, absorbance (AID 1345561; call rule not given here;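 further: 100% = enzyme without compound and 0% = no enzyme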). The following applies: purified IucA enzyme assay, absorbance (OD) read-out; stronger effect = lower value;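 tested at 8 µM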.
Test [11] in a line: MELAS cybrid and Rieske KO viability enhancers – cell-based, MELAS cybrids, Rieske KO mouse fibroblasts, CellTiter-Glo, primary screen (AID 1508586).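 Further: z relative to plate mean and SD of compound and empty wells.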 The note with it: low glucose.
Test [12] in a line: galactose survival enhancers in mitochondrial complex I cybrids – cell-based, galactose medium, ATP luminescence, primary screen (AID 1645843;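 active means z-score of at least 1.8 in each of two replicates, scored against plate mean and spread of sample wells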;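 further: positive z means more ATP and so rescue of galactose-driven cybrid death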). The following applies: complex I mutant cybrid cells, 72 h, stronger effect = higher value.
Test [13] can be described thus: viability loss in pontine glioma line – cell-based, SU-DIPG-XVII, MIPE5.0, CellTiter-Glo, qHTS, dose response (AID 1347060; cut-off not given, nearly all actives have AC50 up to about 26 µM;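 on AC50: cells exposed to compound for 48 hours before viability readout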). The following applies: CellTiter-Glo ATP luminescence.
Test [14] in a line: viability loss in pontine glioma line – cell-based, SU-DIPG-XIII, MIPE4.0, CellTiter-Glo, qHTS, dose response (AID 1347061; cut-off not given, nearly all actives have AC50 up to about 37 µM;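 further: cells exposed to compound for 48 hours before readout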). The note with it: CellTiter-Glo ATP luminescence.
Test [15] can be described thus: growth inhibition of DIPG cells – cell-based, MIPE5.0 library, qHTS (AID 1347068; cut-off not given, nearly all actives have IC50 up to about 30 µM;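 on IC50: cells exposed to compound for 48 hours before viability readout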). The note with it: SU-DIPG-XXV viability.
Test [16] is described as follows: viability loss with induced miR-34 in A549 – imaging, A549 dox-inducible miR-34, nuclei and caspase counts, primary screen (AID 1347080;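 active means compounds whose cell count with miR-34 switched on is under 0.7 times the count with it off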). The note with it: A549 miR-34 inducible, Hoechst nuclei count, 48 h.
Test [17] is described as follows: growth inhibition of DIPG cells – cell-based, MIPE4.0 library, CellTiter-Glo luminescence, qHTS (AID 1347066; cut-off not given, nearly all actives have AC50 up to about 30 µM;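 further: cells exposed to compound for 48 hours before readout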). The note with it: SU-DIPG-VI viability, CellTiter-Glo ATP luminescence.
Test [18] concerns the target NAD(+) hydrolase SARM1 (Homo sapiens) (UniProt Q6SZW1). The experiment in a line: blocking NAD cleavage by SARM1 SAM-TIR – cell lysate, NAD-Glo luminescence (AID 1508614;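 active means compound whose remaining NAD level is above about 45 nM, limit read from the data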). The note with it: SAM-TIR HEK293T lysate NADase, at 1 µM, stronger effect = higher value.
Setting [19] is: MELAS cybrid survival, CellTiter-Glo 48 h, stronger effect = higher value.
Setting [20] is: Rieske KO mouse fibroblast survival, CellTiter-Glo 72 h.
Setting [21] is: stronger effect = lower value, cell number ratio, induced over uninduced.
The mark [22] stands for this setting: measured here: relative caspase fold change +Dox/-Dox.
The mark [23] stands for this setting: measured here: total cells with miR-34 induction, stronger effect = lower value.
Where [24] appears, read: measured here: total cells without miR-34 induction.

Sequence of NAD(+) hydrolase SARM1 (Homo sapiens) (Q6SZW1 whole entry, looked up): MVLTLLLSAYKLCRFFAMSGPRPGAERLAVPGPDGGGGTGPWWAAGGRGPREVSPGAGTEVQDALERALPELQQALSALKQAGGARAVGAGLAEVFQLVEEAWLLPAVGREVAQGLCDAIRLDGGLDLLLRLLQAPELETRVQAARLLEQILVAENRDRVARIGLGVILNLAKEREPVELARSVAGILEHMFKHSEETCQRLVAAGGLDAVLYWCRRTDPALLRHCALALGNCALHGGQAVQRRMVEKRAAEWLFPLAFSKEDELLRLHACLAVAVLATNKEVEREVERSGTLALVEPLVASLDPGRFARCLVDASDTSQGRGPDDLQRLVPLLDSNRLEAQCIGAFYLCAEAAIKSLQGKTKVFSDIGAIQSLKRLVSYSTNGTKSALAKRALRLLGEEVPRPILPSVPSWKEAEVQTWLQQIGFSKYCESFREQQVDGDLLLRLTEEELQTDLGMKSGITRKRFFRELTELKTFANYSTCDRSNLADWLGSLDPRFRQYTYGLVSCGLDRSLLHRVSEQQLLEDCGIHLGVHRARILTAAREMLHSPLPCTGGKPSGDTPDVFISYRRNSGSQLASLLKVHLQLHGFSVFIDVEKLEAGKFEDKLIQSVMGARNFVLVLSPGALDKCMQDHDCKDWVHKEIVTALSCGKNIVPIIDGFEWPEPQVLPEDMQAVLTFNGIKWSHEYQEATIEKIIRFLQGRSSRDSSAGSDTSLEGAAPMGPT

For the compound `CNCCC(Oc1ccccc1OC)c1ccccc1` (configuration not stated), the parasite load remaining in test [1] was 99.2% (inactive) and 34.1% (inactive). The viability in test [1] was 99.6% and 98.5%. The nuclear beta-catenin stimulation was -0.2% (inactive) in [2] (at 10 µM) and 0.5% in test [2] (stimulation, at 2 µM). Also, in [3], the insulin secretion stimulation was 8% (inactive). Moreover, in test [4], the viability decrease was -108% (inactive). In [5], the tube area decrease was 0.4% (inactive). Further, the GLP1 secretion stimulation in test [6] is 1.3% (inactive). Besides, the inhibition of viability in test [7] is 1.93% (inactive). Besides, the viability decrease (inhibition) in test [8] is 16.6% (inactive); in test [9], -38.2% (inactive). Also, the remaining activity in test [10] is 107% (inactive). The z-score is -0.579 (inactive) and 0.865 (inactive) in test [11] (setting [19]); -0.0039 and 1.57 in [11] (setting [20]); -0.245 (inactive) and -0.495 (inactive) and 0.12 (inactive) in [12].
As to `CC(C)OC(=O)C(C(=O)OC(C)C)=C1SC=CS1`, the nuclear beta-catenin stimulation in [2] (at 10 µM) is 1.3% (inactive); in test [2] (stimulation, at 2 µM), 0.1%. The insulin secretion stimulation in test [3] is 0.3% (inactive). Further, in test [4], the viability decrease is 3.95% (inactive). In [5], the tube area decrease is 4.8% (inactive). Also, the GLP1 secretion stimulation in test [6] is 3.5% (inactive). Besides, in test [7], the inhibition of viability was -0.1% (inactive). The viability decrease (inhibition) in [8] is 6.3% (inactive); in test [9] it was 8.2% (inactive). Further, the call in test [13], in test [14] and in test [15] was inactive. Further, the values for the fold change in test [16] (setting [21]) and in test [16] (setting [22]) were 0.9 (inactive) and 0.974, respectively. The cell count was 7660 in test [16] (setting [23]) and 8520 in [16] (setting [24]). Moreover, the results for the z-score in test [11] (setting [19]) and in [11] (setting [20]) were -0.382 (inactive) and 0.382, respectively.
Regarding `O=c1[nH]c(=O)n([C@H]2C[C@H](O)[C@@H](CO)O2)cc1I`, the parasite load remaining in test [1] is 42.1% (inactive) and 24.1% (inactive). Also, in [1], the viability was 53.4% and 72.5%. Further, the nuclear beta-catenin stimulation was -0.5% (inactive) in test [2] (at 10 µM) and 0.3% in test [2] (stimulation, at 2 µM). For the same compound, the insulin secretion stimulation in test [3] is 0.4% (inactive). Also, the viability decrease in test [4] is 10.1% (inactive). Further, in test [5], the tube area decrease is 69.4% (active). The GLP1 secretion stimulation in test [6] was -0.6% (inactive). Besides, the inhibition of viability in test [7] is 11.4% (inactive). The viability decrease (inhibition) is 39.4% (inactive) in [8] and 9.4% (inactive) in [9]. Besides, the call in [13], in [14], in test [17] and in test [15] was inactive. Besides, the fold change in [16] (setting [21]) was 0.955 (inactive) and 0.894 (inactive); in test [16] (setting [22]), 1.48 and 1.08. For the same compound, the cell count in test [16] (setting [23]) was 8120 and 9040; in test [16] (setting [24]), 8510 and 10100. The z-score is 1.21 (inactive) and 1.8 (inactive) in test [11] (setting [19]); 0.284 and 0.0835 in test [11] (setting [20]); 0.45 (inactive) in test [12]. The remaining NAD in test [18] was 10 nM (inactive).
As to `CCCCCCCCCCCCCCCC(=O)NCCO`, the nuclear beta-catenin stimulation was 2.2% (inactive) in [2] (at 10 µM) and 8.9% in test [2] (stimulation, at 2 µM). Also, the insulin secretion stimulation in test [3] is 4.7% (inactive). The viability decrease in test [4] was -7.4% (inactive). Besides, in [5], the tube area decrease is -5.7% (inactive). Also, the GLP1 secretion stimulation in test [6] is -1.8% (inactive). Also, the inhibition of viability in test [7] was 1.3% (inactive). In addition, the viability decrease (inhibition) in [8] is -42.2% (inactive); in [9], -11.2% (inactive). Further, in [10], the remaining activity was 113% (inactive). For the same compound, the remaining NAD in test [18] is 10 nM (inactive). Moreover, the z-score in test [12] is 0.05 (inactive).
For the compound `C[C@@H](NCCCc1cccc(C(F)(F)F)c1)c1cccc2ccccc12`, the nuclear beta-catenin stimulation in [2] (at 10 µM) was 35.9% (inactive); in [2] (stimulation, at 2 µM), -0.4%. Further, the insulin secretion stimulation in [3] was 0.2% (inactive). Further, in test [4], the viability decrease is 101% (active). Also, the tube area decrease in test [5] was 99.6% (active). For the same compound, in test [6], the GLP1 secretion stimulation is 20.5% (active). Further, in [7], the inhibition of viability is 102% (active). The viability decrease (inhibition) in test [8] was 123% (active); in [9] it was 104% (active). The AC50 in test [13] is 16.6 µM (active). The outcome in test [14] and in test [17] was inactive. In test [15], the IC50 was 20.9 µM (active). Besides, the values for the fold change in test [16] (setting [21]) and in test [16] (setting [22]) were 0.971 (inactive) and 0.761, respectively. In addition, the cell count in test [16] (setting [23]) is 5970; in [16] (setting [24]) it was 6150. Further, the z-score in test [11] (setting [19]) was -0.442 (inactive); in test [11] (setting [20]) it was 0.442.
